Source: PubChem BioAssay
Inconclusive results are not listed. Active and inactive are the calls of the source. Unless noted, the rule behind the calls is not given here.

Key:
[1] = yeast TOR pathway RPL19A-GFP modulators, primary screen, cell-based, S. cerevisiae, multiplex flow cytometry (AID 1862; in the data active = percent of DMSO control GFP below about 86%;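 note: lower values mimic rapamycin by blocking the RPL19A rise seen in DMSO cells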); settings: S. cerevisiae RPL19A-GFP strain, flow cytometry fluorescence, 3 h; at 10 µM; stronger effect = lower value
[2] = modulators of MEP2-GFP levels in yeast, primary screen, S. cerevisiae, multiplex flow cytometry (AID 1867;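 active = GFP response, as percent of the DMSO control, above the screen-wide mean plus 3 SD, about 139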;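 note: median GFP channel fluorescence of barcode-gated MEP2-GFP cells measured by flow cytometry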); settings: S. cerevisiae MEP2-GFP strain, 3 h, at 10 µM, stronger effect = higher value
[3] = modulators of CIT2-GFP expression in yeast, primary screen, S. cerevisiae, GFP fusion, multiplex flow cytometry (AID 1870;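 active = percent response above a set limit, the screen-wide mean plus 3 SD, cut at about 130% in these data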;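 note: barcoded CIT2-GFP strain pooled with four other GFP strains with rapamycin as positive control; median GFP fluorescence per well over plate mean of DMSO wells so 100% = DMSO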); settings: 3 h, at 10 µM, stronger effect = higher value
[4] = modulators of LAP4-GFP expression in yeast, primary screen, S. cerevisiae, multiplex flow cytometry (AID 1873;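 active = GFP signal, as percent of the solvent control, above the screen mean plus 3 SD, about 149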); settings: 3 h, at 10 µM, stronger effect = higher value
[5] = modulators of AGP1-GFP expression in yeast TOR pathway, primary screen, cell-based, multiplex flow cytometry, S. cerevisiae (AID 1887;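 active = GFP signal above the screen-wide mean plus 3 SD, that is over about 124.5% of the solvent control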;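 note: AGP1-GFP fusion strain of S. cerevisiae within a five-strain barcoded multiplex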); settings: 3 h, at 10 µM, stronger effect = higher value
[6] = inhibitors of CD8+ T cell-vesicle binding, pilot screen, LFA-1/ICAM-1 modulator project, MLPCN validation set, flow cytometry (AID 2523;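 active = response below a set limit, under 55% cells CD8-positive and vesicle-bound, and CD8 cells' 90th-percentile brightness under 279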;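 for vesicle binding response: mean PE anti-B7-1 fluorescence of CD8+ cells relative to row control; 100% = QL9-loaded vesicles with DMSO vehicle in the same plate row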); settings: 2C mouse CD8+ T cells, at 7 µM, stronger effect = lower value; double positive events: measured here: CD8+/vesicle+ event percentage
[7] = biological target: Integrin beta-1 (Homo sapiens) + Integrin alpha-4 (Homo sapiens) (UniProt P13612+P05556); experiment: inhibition of HUTS-21 binding to VLA-4, pilot screen, VLA-4 allosteric modulator project, U937 cells, HUTS-21 mAb, flow cytometry, validation set (AID 2674;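 active = inhibition above 50%, about 3 SD of the validation set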;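 note: antibody binding induced by the VLA-4 ligand LDV present at three times its Kd; 0% = LDV ligand with antibody and no compound and 100% = antibody without LDV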); settings: HUTS-21 LIBS mAb binding, at 6.7 µM, stronger effect = higher value
[8] = superoxide lowering in aged yeast cells, pilot screen, validation compound set (AID 2706;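 active = superoxide response below 65% of plate, a cut near 3 SD across the whole screen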;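 note: yeast exposed to compound for one week at 30 degrees C before staining; 100% = mean of all compound wells on the same plate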); settings: S. cerevisiae aging, superoxide DHE fluorescence; at 10 µM; stronger effect = lower value
[9] = biological target: Beta-adrenergic receptor kinase 1 (Homo sapiens) (UniProt P25098); experiment: GRK2 binders displacing RNA aptamer, biochemical, validation, human GRK2, bead flow cytometry (AID 488806;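 active = aptamer binding inhibition above 30%, about 3 SD of noise from non-fluorescent compounds; inactive = inhibition at or below 30%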); settings: bead-bound GRK2, FAM-aptamer displacement, at 10 µM, stronger effect = higher value
Sequence of Beta-adrenergic receptor kinase 1 (Homo sapiens) (P25098 whole entry, looked up): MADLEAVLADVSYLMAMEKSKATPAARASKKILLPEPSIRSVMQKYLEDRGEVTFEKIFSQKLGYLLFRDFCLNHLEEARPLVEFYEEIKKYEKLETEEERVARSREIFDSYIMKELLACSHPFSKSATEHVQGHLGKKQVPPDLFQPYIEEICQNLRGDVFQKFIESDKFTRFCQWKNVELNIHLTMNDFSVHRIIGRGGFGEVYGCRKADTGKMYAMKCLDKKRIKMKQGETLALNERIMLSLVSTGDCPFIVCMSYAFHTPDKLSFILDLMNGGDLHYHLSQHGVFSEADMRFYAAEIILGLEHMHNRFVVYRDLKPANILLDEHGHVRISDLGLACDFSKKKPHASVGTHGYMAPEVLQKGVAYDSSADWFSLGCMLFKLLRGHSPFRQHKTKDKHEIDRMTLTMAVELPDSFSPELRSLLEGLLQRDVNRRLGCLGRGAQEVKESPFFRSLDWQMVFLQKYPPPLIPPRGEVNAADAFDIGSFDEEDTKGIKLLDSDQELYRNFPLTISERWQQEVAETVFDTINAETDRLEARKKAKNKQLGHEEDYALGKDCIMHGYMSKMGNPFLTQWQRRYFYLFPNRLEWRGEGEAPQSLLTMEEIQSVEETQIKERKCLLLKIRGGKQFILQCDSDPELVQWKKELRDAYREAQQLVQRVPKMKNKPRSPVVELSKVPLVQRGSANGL

[10] = biological target: Beta-2 adrenergic receptor (Homo sapiens) (UniProt P07550); experiment: beta2AR agonists driving receptor internalization, pilot screen, cell-based, FAP fluorogen, flow cytometry, validation set (AID 504459;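 active = percent response above 42, roughly 3 SD of non-fluorescent test compounds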;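 note: agonist-driven loss of surface beta2AR via internalization measured by FAP dye flow cytometry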); settings: Am2.2-beta2AR cells, FAP surface receptor flow cytometry; at 10 µM; stronger effect = higher value
Sequence of Beta-2 adrenergic receptor (Homo sapiens) (P07550 whole entry, looked up): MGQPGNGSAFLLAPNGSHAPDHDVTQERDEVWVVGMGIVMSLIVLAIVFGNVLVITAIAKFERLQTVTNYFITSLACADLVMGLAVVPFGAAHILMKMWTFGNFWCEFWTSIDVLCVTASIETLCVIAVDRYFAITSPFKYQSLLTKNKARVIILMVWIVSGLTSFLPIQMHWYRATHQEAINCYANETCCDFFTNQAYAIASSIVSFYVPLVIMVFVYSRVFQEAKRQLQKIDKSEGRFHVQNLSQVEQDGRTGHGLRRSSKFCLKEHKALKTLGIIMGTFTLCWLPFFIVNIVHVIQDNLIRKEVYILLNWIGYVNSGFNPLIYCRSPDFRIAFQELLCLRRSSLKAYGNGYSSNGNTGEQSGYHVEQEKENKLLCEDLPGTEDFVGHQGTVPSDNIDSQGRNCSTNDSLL

[11] = biological target: AP-2 complex subunit beta (Homo sapiens) (UniProt P63010); experiment: inhibitors of arrestin peptide binding to AP2, pilot screen, biochemical, validation set, GST-AP2 beads, flow cytometry (AID 504541;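 active = inhibition above 54%, about 3 SD of non-fluorescent compounds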;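 note: AP2 carries R879A mutation and is captured from E. coli lysate; bead-bound FITC arrestin peptide fluorescence measuring arrestin peptide binding to AP2; 0% = DMSO wells and 100% = excess unlabeled arrestin peptide control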); settings: FITC arrestin peptide, at 10 µM, stronger effect = higher value
Sequence of AP-2 complex subunit beta (Homo sapiens) (P63010 whole entry, looked up, one chain of several): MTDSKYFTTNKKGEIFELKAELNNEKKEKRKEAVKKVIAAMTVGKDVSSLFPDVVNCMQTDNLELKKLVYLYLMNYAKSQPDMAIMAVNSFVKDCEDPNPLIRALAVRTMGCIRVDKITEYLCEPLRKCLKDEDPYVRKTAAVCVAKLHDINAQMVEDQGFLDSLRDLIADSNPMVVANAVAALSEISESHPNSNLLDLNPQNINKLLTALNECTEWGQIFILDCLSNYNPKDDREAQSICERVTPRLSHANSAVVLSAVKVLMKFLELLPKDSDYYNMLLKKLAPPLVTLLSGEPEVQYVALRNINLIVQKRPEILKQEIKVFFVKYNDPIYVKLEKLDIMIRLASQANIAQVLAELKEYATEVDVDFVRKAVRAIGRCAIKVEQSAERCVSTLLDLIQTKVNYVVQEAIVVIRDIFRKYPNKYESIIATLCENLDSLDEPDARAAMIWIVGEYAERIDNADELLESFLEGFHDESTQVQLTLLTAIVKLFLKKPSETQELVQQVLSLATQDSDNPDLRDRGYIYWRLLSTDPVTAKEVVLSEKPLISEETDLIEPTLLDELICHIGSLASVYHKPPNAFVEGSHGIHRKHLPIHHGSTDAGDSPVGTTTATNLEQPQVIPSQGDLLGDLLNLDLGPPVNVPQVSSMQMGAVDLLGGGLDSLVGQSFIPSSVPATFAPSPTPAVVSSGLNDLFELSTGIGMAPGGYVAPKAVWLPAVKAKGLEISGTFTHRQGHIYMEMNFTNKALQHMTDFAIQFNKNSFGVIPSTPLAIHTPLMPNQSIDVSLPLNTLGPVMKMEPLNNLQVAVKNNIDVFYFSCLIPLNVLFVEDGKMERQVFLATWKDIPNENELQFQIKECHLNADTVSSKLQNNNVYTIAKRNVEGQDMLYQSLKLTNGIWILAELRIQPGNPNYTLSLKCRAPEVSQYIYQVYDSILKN

[12] = yeast V-ATPase proton transport modulators, S. cerevisiae, pHLuorin, HTS validation (AID 504600; in the data active = response above about 15%;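 note: plate controls were DMSO for no effect and reference compound for full effect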); settings: S. cerevisiae pHLuorin cytosolic pH, at 10 µM, stronger effect = higher value
[13] = system: anti-desmoglein-3 scFv antibody binding to human DSG3; experiment: inhibitors of anti-DSG3 scFv binding to DSG3, pilot screen, biochemical, validation compound set, bead-based, flow cytometry (AID 588368;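 active = binding below the plate cutoff, the plate median minus 3 SD, with a reading above zero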;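 note: signal is the median channel fluorescence of bead-bound GFP antibody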); settings: Protein G beads, DSG3-Fc, scFv-GFP binding, at 10 µM, stronger effect = lower value
[14] = system: Botulinum neurotoxin type F light chain protease (Clostridium botulinum); experiment: Botulinum neurotoxin type F light chain protease inhibition, multiplex microsphere flow cytometry, validation set (AID 588459); settings: multiplex microsphere protease substrate cleavage assay, at 10 µM, stronger effect = higher value
[15] = biological target: Botulinum neurotoxin type A (Clostridium botulinum) (UniProt P0DPI0); experiment: BoNT/A light chain protease inhibitors, biochemical, multiplex microsphere flow cytometry, validation set (AID 588460); settings: at 10 µM, stronger effect = higher value
Sequence of Botulinum neurotoxin type A (Clostridium botulinum) (P0DPI0 whole entry, looked up): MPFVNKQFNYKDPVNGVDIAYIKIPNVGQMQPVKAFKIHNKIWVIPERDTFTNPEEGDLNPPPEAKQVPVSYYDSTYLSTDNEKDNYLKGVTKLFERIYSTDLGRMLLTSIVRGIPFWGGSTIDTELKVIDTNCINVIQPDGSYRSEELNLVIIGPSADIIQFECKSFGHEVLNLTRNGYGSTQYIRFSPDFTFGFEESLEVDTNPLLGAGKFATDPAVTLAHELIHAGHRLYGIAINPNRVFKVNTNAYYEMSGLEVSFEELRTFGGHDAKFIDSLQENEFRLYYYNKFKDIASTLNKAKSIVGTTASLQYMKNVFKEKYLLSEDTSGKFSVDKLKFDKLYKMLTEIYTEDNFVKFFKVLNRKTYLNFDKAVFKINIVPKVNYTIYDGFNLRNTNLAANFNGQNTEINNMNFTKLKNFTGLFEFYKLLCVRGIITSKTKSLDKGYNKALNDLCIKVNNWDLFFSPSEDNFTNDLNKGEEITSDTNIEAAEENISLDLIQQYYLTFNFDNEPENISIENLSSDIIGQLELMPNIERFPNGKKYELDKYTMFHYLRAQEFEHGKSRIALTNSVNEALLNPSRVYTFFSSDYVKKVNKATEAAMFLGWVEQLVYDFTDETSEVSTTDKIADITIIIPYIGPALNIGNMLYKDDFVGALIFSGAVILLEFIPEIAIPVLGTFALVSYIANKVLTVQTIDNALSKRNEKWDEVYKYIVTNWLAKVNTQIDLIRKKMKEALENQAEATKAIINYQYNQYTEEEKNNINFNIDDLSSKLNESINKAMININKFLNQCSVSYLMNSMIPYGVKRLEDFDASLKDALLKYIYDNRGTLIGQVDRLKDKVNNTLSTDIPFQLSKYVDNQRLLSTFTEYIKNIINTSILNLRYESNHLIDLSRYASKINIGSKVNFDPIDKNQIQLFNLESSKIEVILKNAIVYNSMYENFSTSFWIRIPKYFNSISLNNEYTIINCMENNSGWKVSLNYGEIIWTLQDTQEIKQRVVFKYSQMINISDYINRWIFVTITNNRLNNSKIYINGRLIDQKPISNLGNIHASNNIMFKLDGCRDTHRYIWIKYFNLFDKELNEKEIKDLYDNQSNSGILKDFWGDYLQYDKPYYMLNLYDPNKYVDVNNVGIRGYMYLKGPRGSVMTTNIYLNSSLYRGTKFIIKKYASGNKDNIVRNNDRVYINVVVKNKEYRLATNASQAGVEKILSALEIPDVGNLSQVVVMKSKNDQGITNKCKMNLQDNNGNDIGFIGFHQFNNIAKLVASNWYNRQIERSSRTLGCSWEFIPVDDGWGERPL

[16] = biological target: Lethal factor (Bacillus anthracis) (UniProt P15917); experiment: Lethal factor protease inhibitors, Bacillus anthracis, multiplex microsphere cleavage assay, validation set (AID 588461); settings: flow cytometry, at 10 µM, stronger effect = higher value
Sequence of Lethal factor (Bacillus anthracis) (P15917 whole entry, looked up): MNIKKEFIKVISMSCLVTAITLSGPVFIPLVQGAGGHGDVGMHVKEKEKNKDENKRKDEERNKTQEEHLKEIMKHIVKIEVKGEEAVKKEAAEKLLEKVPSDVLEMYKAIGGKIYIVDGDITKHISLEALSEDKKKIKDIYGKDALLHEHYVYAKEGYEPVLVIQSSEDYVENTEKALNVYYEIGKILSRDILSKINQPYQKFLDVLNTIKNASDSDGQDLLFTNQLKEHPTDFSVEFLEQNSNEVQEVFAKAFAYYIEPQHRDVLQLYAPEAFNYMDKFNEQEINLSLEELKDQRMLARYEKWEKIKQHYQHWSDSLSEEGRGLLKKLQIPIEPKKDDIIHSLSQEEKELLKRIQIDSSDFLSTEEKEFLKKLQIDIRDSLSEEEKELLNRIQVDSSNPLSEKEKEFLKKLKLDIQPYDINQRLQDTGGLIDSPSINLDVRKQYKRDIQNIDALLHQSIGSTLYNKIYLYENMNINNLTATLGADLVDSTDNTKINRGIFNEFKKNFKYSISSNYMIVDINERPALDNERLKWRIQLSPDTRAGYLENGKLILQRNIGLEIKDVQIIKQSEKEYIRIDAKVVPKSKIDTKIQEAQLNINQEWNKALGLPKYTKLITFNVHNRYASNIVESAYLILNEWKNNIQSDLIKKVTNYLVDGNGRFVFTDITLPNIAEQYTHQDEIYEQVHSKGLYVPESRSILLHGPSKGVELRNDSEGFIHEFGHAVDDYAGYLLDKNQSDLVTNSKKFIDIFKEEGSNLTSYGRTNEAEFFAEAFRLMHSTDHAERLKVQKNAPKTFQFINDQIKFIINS

[17] = inhibitors of fungal efflux pumps CDR1, CDR2, MDR1, pilot screen, validation compound set, multiplex, phenotypic (AID 588506;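 active = efflux inhibition above 0.42, the validation set average plus 4 SD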;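 note: Nile Red retained in cells so higher fluorescence means more efflux inhibition; 0 = negative control wells and 1 = enniatin B 25 µM full block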); settings: S. cerevisiae pump-expressing triplex, Nile Red efflux flow cytometry; at 10 µM; stronger effect = higher value
[18] = biological target: ATP-binding cassette sub-family B member 6 (Homo sapiens) (UniProt Q9NP58); experiment: ABCB6 transporter inhibitors, pilot screen, K562-ABCB6 cells, flow cytometry, validation set (AID 588550;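 active = inhibition above the screen-wide mean plus 3 SD, about 51%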;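 note: 0% = DMSO wells and 100% = benzethonium chloride 70 µM positive control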); settings: K562-ABCB6 porphyrin accumulation, 1 h, at 10 µM, stronger effect = higher value
Sequence of ATP-binding cassette sub-family B member 6 (Homo sapiens) (Q9NP58 whole entry, looked up): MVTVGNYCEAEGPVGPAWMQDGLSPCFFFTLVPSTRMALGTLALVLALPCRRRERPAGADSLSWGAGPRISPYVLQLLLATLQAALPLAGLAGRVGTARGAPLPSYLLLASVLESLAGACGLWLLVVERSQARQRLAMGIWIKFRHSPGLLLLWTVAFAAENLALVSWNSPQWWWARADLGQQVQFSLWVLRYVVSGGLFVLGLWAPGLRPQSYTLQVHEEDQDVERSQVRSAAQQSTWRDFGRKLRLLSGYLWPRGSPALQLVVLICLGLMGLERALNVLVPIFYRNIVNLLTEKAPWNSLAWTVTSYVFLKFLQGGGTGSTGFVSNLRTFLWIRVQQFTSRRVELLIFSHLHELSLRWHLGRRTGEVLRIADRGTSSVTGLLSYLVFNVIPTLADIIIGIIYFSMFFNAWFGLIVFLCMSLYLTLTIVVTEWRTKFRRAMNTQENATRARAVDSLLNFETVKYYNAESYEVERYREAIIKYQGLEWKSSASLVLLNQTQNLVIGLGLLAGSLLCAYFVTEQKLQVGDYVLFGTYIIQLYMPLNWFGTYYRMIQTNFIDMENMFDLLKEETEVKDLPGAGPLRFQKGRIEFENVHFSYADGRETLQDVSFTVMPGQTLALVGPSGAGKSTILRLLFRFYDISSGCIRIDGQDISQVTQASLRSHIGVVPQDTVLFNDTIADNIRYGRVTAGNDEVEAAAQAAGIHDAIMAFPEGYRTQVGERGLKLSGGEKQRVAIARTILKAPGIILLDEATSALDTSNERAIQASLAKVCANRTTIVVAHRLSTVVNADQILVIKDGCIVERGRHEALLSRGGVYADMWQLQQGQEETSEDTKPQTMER

[19] = promoters of myeloid differentiation in arrested cells, primary screen, cell-based, GFP/MAC1 double positive, flow cytometry, validation set (AID 588685;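 active = differentiation response of at least 50%, scaled between solvent and reference control, from cells with both markers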;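 note: compound exposure lasts four days before antibody staining and flow analysis; 0% = DMSO wells and 100% = 5 µM fulvestrant positive control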); settings: ER-HoxA9 marrow cells, stronger effect = higher value

| Compound | percent of DMSO control GFP [1] | GFP response vs DMSO [2] | percent response of DMSO control [3] | GFP response vs DMSO [4] | GFP response, % of DMSO [5] | double positive events [6] [%] | vesicle binding response [6] | inhibition [7] | superoxide response (% of plate) [8] | aptamer binding inhibition [9] | response [10] | inhibition [11] | response [12] | binding (% of control) [13] | inhibition [14] | inhibition [15] | inhibition [16] | efflux inhibition (fraction of control) [17] | inhibition [18] | differentiation response [19] |
| --- | --- | --- | --- | --- | --- | --- | --- | --- | --- | --- | --- | --- | --- | --- | --- | --- | --- | --- | --- | --- |
| CN1C2CCC1CC(OC(=O)CCN1CCCC1)C2 (stereo not given) | 105% (inactive) | 105% (inactive) | 107% (inactive) | 115% (inactive) | 113% (inactive) | 61.6 | 194% (inactive) | 8.25% (inactive) | 98.4% (inactive) | 4% (inactive) | -8.97% (inactive) | 33.9% (inactive) | -1.35% (inactive) | 107% (inactive) | 3.2% (inactive) | 1.3% (inactive) | 1.5% (inactive) | 0.08 (inactive) | 0% (inactive) | -0.06% (inactive) |
| O=c1c2ccccc2[se]n1-c1ccccc1 | 99.6% (inactive) | 94.6% (inactive) | 110% (inactive) | 94.4% (inactive) | 99.2% (inactive) | 57.5 | 111% (inactive) | 15.4% (inactive) | 120% (inactive) | 5% (inactive) | 12.7% (inactive) | 116% (active) | -0.76% (inactive) | 9.72% (active) | 33.2% (active) | 92.6% (active) | -9.3% (inactive) | 37.3 (active) | 5% (inactive) | 0.41% (inactive) |
| CC(C)(C)C(O)C(Oc1ccc(Cl)cc1)n1cncn1 (stereo not given) | 105% (inactive) | 107% (inactive) | 106% (inactive) | 121% (inactive) | 115% (inactive) | 62 | 218% (inactive) | 1.44% (inactive) | 277% (inactive) | 2% (inactive) | -29.1% (inactive) | 7.17% (inactive) | -0.61% (inactive) | 100% (inactive) | -0.4% (inactive) | 0% (inactive) | -4.4% (inactive) | -0.04 (inactive) | 4% (inactive) | 6.83% (inactive) |
| O=c1cccc2n1C[C@H]1C[C@@H]2CN2CCCC[C@@H]12 | 97.6% (inactive) | 111% (inactive) | 94.8% (inactive) | 118% (inactive) | 98.1% (inactive) | 61.7 | 124% (inactive) | -9.98% (inactive) | 100% (inactive) | -2% (inactive) | 2.05% (inactive) | -2.4% (inactive) | -3.47% (inactive) | 101% (inactive) | -0.6% (inactive) | -0.2% (inactive) | -7.3% (inactive) | -0.03 (inactive) | 4% (inactive) | -24.8% (inactive) |
| OC1CCCCC1N1CCC(c2ccccc2)CC1 (stereo not given) | 92.8% (inactive) | 133% (inactive) | 91.3% (inactive) | 70.4% (inactive) | 89.4% (inactive) | 62.4 | 171% (inactive) | 5.49% (inactive) | 110% (inactive) | 3% (inactive) | -8.3% (inactive) | -5.17% (inactive) | 2.23% (inactive) | 127% (inactive) | 8.9% (inactive) | -1% (inactive) | 6.3% (inactive) | 0.52 (active) | 15% (inactive) | -1.64% (inactive) |
